# According to PubChem BioAssay (NCATS):
# Several values for one entry are separate records, joined by “and”; a condition that tells them apart may be missing. Equal values may be shown once. A number with no mark means an inactive call. Records with an inconclusive call do not appear. The list shows a part of the results. Activity calls are given as the source filed them. Unless noted, the call rests on the fitted dose curve; in most records, active means well fitted curve in the direction sought with a large enough effect; inconclusive means small, poorly fitted or top-dose-only effect, or another doubt; inactive means no such curve, though single readings can be large; an effect the other way counts as inactive or inconclusive.
# What was measured:
# [1] = target: Tumor necrosis factor (Homo sapiens) (UniProt P01375); experiment: qHTS assay to identify small molecules that stimulate Tumor Necrosis Factor-alpha (TNF-alpha) secretion (AID 651757; active means well fitted curve in the direction sought with a large enough effect in the signal ratio; the % refers to the signal ratio; further: 0% is about no effect)
# How it was run: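 Using 3000 THP-1 cells per well, compounds and controls were applied for 17 hrs at 37 C. Detection followed with two labeled anti-TNF-alpha antibodies (cryptate donor, XL665 acceptor) for 3 hr at room temperature, measured by TR-FRET.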
# [2] = qHTS assay for environmental chemicals that activate the Aryl hydrocarbon Receptor (AhR) signaling pathway (AID 651777); details: 1A2-DRE human hepatoma cells, luciferase, 24 h; activation: hits give high values; further: % of control where 0% means no effect; nearly all actives have a fitted effect of over 15% in size
# How it was run: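 AhR activation is scored as a rise in luciferase from a stable DRE–CYP1A2 promoter construct in human hepatoma cells. Treatment lasts 24 hr at 37 C; detection uses One-Glo after 30 min at room temperature.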
# [3] = target: Peroxisome proliferator-activated receptor alpha (Homo sapiens) (UniProt Q07869); experiment: qHTS assay for small molecule agonists of the peroxisome proliferator-activated receptor alpha (PPARalpha) signaling pathway (AID 651778); details: PathHunter PPARalpha complementation, chemiluminescence, 6 h; hits give high values; further: % of control where 0% means no effect
# How it was run: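 Chemiluminescence from complemented enzyme reported PPARalpha activation in cells after 6 hr of compound treatment at 37 C. The detection reagent was incubated for 60 min at room temperature, and compounds were scored as agonists.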
# [4] = target: Nuclear receptor ROR-gamma (Homo sapiens) (UniProt P51449); experiment: qHTS assay for small molecule antagonists of the retinoid-related orphan receptor gamma (ROR-gamma) signaling pathway (AID 651802); further: nearly all actives have a fitted effect of over 60% in size; further: potency means the concentration at half of the fitted maximal effect
# How it was run: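 Doxycycline-induced reporter activity in engineered CHO cells (TET-inducible ROR, RORE-LUC) was measured by luminescence after 16hr compound exposure at 37C.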
# [5] = qHTS assay to identify small molecules that stimulate interleukin-8 (IL-8) secretion (AID 651758; active means well fitted activation curve with a large enough effect in the signal ratio; the % refers to the signal ratio; further: potency means the concentration at half of the fitted maximal effect)
# How it was run: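 Secreted IL-8 measured homogeneously by TR-FRET (two labelled anti-IL-8 antibodies, 1-3 h at room temperature) after a 16 h, 37 C compound treatment of THP-1 cells at 2000 cells/well.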
# [6] = target: DNA polymerase iota (Homo sapiens) (UniProt Q9UNA4); experiment: qHTS for Inhibitors of Polymerase Iota: Confirmatory Assay for Cherry-picked Compounds (AID 720496); details: Pol iota primer extension, TAMRA/BHQ fluorescence; further: potency means the concentration at half of the fitted maximal effect
# Text: DNA polymerases, such as polymerase iota (Pol iota), are involved in DNA repair. Pol iota specifically plays an important role in translesion synthesis, where the normal high-fidelity DNA polymerases cannot proceed and DNA synthesis stalls. […] Thus, while Pol eta and most likely Pol iota's normal functions are to protect humans against the deleterious consequences of DNA damage, under certain conditions they can have deleterious effects on human health. As a consequence, small molecule inhibitors of Pol iota (identified from a high throughput replication assay) have potential therapeutic applications. A 1536-well format, fluorescence based, high-throughput screen (AID 588590) is developed in collaboration with the National Institute of Child Health & Human Development (NICHD) to screen for inhibitors of the […]. This screen is used to validate the activity of the selected compounds from the primary assay against the […]. Inhibition is the desired outcome for this assay. […]
# Three microliters of reagents (buffer in column 3 and 4 as negative control while 10 nM Pol iota in columns 1, 2, and 5-48) were dispensed into a 1536-well black solid-bottom plate. […] The assay plates were initially read after 0 min and again after 10 min of kinetic reaction using the PerkinElmer Viewlux reader equipped with 525 nm excitation and 598 nm emission filters.
# [7] = target: DNA polymerase kappa (Homo sapiens) (UniProt Q9UBT6); experiment: qHTS for Inhibitors of Polymerase Kappa: Confirmatory Assay for Cherry-picked Compounds (AID 720501); details: purified Pol-kappa, fluorescent strand-displacement substrate; further: potency means the concentration at half of the fitted maximal effect
# How it was run: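 Strand-displacement fluorescence read-out: TAMRA reporter released from a BHQ-2-quenched template, measured at 525/598 nm over a 10 min kinetic window. Substrate was 50 nM final; enzyme was 10 nM Pol-kappa, preincubated 15 min at room temperature with compound.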
# [8] = target: DNA polymerase eta (Homo sapiens) (UniProt Q9Y253); experiment: qHTS for Inhibitors of Polymerase Eta: Confirmatory Assay for Cherry-picked Compounds (AID 720502); details: Pol eta primer extension, TAMRA/BHQ fluorescence, 10 min; further: potency means the concentration at half of the fitted maximal effect
# How it was run: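 Enzyme at 10 nM is mixed with pin-transferred compound and left 15 min at room temperature. Substrate (50 nM final) is then added, and plates are read at 0 min and after 10 min.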
# Chain of Nuclear receptor ROR-gamma (Homo sapiens) (P51449 whole entry, looked up): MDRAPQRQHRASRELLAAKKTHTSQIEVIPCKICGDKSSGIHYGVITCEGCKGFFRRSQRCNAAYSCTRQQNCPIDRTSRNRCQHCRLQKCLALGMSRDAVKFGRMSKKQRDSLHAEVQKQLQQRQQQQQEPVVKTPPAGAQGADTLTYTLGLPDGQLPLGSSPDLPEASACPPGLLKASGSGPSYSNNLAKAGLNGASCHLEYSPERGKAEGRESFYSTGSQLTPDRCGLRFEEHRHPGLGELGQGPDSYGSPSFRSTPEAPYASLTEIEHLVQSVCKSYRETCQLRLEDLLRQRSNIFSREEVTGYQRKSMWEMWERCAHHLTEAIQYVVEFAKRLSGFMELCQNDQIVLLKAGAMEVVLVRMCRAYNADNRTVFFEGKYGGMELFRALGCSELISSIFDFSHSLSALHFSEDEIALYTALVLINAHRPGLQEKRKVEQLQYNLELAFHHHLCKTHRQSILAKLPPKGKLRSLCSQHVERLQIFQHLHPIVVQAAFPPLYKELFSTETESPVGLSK
# Chain of Peroxisome proliferator-activated receptor alpha (Homo sapiens) (Q07869 whole entry, looked up): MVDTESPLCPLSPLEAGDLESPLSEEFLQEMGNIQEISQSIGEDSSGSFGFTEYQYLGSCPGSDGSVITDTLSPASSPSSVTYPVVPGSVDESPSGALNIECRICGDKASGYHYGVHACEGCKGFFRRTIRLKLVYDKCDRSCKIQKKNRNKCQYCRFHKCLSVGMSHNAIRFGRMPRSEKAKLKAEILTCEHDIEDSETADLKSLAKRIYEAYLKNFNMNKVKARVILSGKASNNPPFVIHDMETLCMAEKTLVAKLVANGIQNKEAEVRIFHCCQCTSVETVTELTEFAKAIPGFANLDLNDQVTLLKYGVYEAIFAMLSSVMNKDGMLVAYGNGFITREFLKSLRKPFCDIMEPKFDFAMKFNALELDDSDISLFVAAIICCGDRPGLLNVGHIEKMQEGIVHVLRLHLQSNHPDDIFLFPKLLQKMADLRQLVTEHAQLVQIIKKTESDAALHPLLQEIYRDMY
# Chain of DNA polymerase eta (Homo sapiens) (Q9Y253 whole entry, looked up): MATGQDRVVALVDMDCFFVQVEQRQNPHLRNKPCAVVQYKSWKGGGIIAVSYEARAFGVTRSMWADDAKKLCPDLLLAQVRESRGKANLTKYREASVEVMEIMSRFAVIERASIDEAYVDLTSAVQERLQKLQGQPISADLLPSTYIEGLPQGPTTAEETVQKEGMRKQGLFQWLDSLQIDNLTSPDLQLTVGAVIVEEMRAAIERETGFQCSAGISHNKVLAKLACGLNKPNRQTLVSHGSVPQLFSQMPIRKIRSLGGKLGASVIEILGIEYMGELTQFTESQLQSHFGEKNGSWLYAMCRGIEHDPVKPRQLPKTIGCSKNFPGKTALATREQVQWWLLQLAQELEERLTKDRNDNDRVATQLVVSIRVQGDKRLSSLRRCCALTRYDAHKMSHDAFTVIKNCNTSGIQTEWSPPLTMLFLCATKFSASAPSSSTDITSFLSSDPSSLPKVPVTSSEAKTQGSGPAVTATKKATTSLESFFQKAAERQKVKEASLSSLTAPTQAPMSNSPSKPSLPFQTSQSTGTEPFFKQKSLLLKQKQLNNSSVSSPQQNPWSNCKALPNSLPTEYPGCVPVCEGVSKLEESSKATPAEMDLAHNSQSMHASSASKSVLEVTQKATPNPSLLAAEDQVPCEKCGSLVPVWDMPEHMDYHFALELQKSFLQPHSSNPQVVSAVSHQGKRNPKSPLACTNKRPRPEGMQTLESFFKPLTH
# Chain of Tumor necrosis factor (Homo sapiens) (P01375 whole entry, looked up): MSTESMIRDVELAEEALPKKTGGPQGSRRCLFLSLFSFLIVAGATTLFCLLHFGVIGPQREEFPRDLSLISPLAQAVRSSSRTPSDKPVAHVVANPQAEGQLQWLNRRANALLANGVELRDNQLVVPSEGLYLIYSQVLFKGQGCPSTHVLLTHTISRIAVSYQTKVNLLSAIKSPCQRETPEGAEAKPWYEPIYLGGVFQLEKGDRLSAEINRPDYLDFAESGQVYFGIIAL
# Chain of DNA polymerase kappa (Homo sapiens) (Q9UBT6 whole entry, looked up): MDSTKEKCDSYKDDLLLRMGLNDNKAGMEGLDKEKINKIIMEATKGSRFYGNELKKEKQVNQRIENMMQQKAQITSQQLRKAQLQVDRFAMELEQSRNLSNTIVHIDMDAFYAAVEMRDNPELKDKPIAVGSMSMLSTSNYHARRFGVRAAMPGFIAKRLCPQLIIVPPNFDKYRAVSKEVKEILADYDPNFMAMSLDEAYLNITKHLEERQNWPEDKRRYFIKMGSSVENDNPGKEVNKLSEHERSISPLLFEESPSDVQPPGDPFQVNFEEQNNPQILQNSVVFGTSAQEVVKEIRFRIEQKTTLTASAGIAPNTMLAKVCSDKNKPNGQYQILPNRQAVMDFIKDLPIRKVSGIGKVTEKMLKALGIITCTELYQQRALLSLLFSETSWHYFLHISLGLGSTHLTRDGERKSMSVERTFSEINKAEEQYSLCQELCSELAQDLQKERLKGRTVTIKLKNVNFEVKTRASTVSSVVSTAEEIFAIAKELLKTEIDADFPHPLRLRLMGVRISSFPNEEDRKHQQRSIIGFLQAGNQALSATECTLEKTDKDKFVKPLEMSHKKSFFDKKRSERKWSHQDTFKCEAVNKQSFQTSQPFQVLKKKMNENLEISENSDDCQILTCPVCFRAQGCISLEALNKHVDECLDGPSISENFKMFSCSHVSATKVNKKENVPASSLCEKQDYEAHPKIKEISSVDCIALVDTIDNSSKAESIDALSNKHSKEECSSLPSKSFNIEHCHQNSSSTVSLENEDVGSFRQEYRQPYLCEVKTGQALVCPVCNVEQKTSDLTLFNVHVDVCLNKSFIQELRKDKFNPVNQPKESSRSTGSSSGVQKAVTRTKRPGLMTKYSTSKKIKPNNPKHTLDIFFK
# Chain of DNA polymerase iota (Homo sapiens) (Q9UNA4 whole entry, looked up): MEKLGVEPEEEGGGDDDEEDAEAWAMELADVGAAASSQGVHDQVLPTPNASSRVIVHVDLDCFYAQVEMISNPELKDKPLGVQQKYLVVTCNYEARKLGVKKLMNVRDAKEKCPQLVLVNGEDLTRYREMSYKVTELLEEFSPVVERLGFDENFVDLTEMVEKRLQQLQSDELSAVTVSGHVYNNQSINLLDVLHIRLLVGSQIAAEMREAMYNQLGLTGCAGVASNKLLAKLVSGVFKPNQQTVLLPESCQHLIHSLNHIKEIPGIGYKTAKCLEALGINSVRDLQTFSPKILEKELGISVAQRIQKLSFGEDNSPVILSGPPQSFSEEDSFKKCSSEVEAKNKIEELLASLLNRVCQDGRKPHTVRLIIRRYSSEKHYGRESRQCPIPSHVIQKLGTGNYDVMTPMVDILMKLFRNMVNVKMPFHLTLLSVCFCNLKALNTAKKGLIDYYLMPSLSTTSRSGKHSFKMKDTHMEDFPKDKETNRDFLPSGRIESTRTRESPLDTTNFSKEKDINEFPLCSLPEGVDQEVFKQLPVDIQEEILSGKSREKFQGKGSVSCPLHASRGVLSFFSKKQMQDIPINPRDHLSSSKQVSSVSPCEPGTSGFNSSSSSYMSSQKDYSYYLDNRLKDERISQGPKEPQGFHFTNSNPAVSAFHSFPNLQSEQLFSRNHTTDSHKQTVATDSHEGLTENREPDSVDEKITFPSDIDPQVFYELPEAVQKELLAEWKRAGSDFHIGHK
smiles,measurement,setting,value
CCCCCCCCCCCCCCCCCC(=O)O,outcome,[1],inactive
same,activation,[2],0.0234% and 0.947% and 1.53%
same,max response,[3],3.29% and 5.21% and -0.146%
same,Potency,[4],inactive
CN1[C@@H]2CC[C@H]1CC(OC(=O)C(CO)c1ccccc1)C2 (stereo partly specified),activation,[2],-1.81%
C#C[C@]1(O)CC[C@H]2[C@@H]3CCc4cc(O)ccc4[C@H]3CC[C@@]21C,outcome,[1],inactive
same,Potency,[5],75 µM (active)
same,activation,[2],-0.528% and -0.741%
same,max response,[3],-1.9% and -2.24%
same,Potency,[4],33.5 µM (active)
N=C1N=C(N)c2cc3ccccc3cc21,outcome,[1],inactive
same,activation,[2],12.9%
same,max response,[3],-3.58%
same,Potency,[4],59.6 µM (active)
CN1CCC[C@H]1c1cccnc1,outcome,[1],inactive
same,activation,[2],0.841% and 0.227%
same,max response,[3],-3.15% and -0.899%
CO/N=C(\C(=O)N[C@@H]1C(=O)N2C(C(=O)O)=C(COC(C)=O)CS[C@H]12)c1csc(N)n1 (stereo in doubt),Potency,[6],18.9 µM (active)
same,Potency,[7],9.47 µM (active) and 8.44 µM (active)
same,Potency,[8],15.1 µM (active) and 19 µM (active) and 8.49 µM (active)
CC(C)NCC(O)COc1cccc2ccccc12 (stereo unspecified),outcome,[1],inactive
same,activation,[2],1.27% and 9.4%
same,max response,[3],-1.25% and -0.701%
same,Potency,[4],inactive
C=CCCCCCCCCC(=O)O,activation,[2],1.9%
same,max response,[3],3.91%
